Compound activity deposited in PubChem BioAssay by National Center for Advancing Translational Sciences (NCATS).
Compounds with a hit are over-represented: about 21% of the library has one in this group of screens.
Shiga toxin inh: A qHTS for Small Molecule Inhibitors of Shiga Toxin | inhibition, % at 38.7 µM | Vero cells, Shiga toxin protein synthesis inhibition reporter | 9.2% of 290,000 active; in the data active = inhibition mostly above about 28%, no sharp cut-off; inactive = mostly below about 43%
Cycloheximide cs: Cycloheximide Counterscreen for Small Molecule Inhibitors of Shiga Toxin | cell reporter, cycloheximide protein synthesis inhibition counterscreen | AID 2314, 2010 | max response, % | 12% of 300,000 active; in the data active = max response mostly above about 13%, no sharp cut-off; inactive = mostly below about 14%; also: read at 38.3 µM for the half of the compounds with a filed dose
Pf growth 48h: Primary qHTS for delayed death inhibitors of the malarial parasite plastid, 48 hour incubation; Potency, µM (doses to about 28.7 µM), usual class: inhibitors; 5.9% of 310,000 active; P. falciparum luciferase growth in erythrocytes, 48 h
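Here the parasites carry a stable luciferase gene and grow inside erythrocytes in Albumax-based RPMI medium with compound for one erythrocytic cycle. Activity is scored as loss of luminescent signal.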
NS1 inh: qHTS Assay for Inhibitors of Influenza NS1 Protein Function; Potency, µM (series often up to 46.1 µM); 0.4% of 270,000 active; AID 2326, 2010; calls by dose curve; also: actives are rising curves; nearly all actives have a fitted effect of over 50% in size
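In this qHTS, NS1 from influenza A is expressed in budding yeast, where it slows growth. Cells are switched from glucose to 2% galactose medium (pH 6.0, -URA), treated with compound, and growth recovery is read at OD600.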
Pf growth 96h: Primary qHTS for delayed death inhibitors of the malarial parasite plastid, 96 hour incubation; 6.9% of 320,000 active; Potency, µM (highest dose often 28.7 µM), hits mostly inhibitors; P. falciparum luciferase reporter growth, 96 h; AID 504834, 2011
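Cell-based qHTS: luciferase-tagged P. falciparum in erythrocytes (2% hematocrit, 0.05% parasitemia final) incubated with compounds for 96 hours, 37 C, 5% CO2; luciferase detection reagent then added and luminescence measured.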
Numbers stand for hits; [ ] = remark or other dose. Unless noted, calls follow the shape of the dose curve; as a rule, active = well fitted inhibition curve with a large enough effect; inconclusive = small, poorly fitted or top-dose-only effect, or another doubt; inactive = no such curve, though single readings can be large or run the other way.

CCN(CC)C(=O)CSc1nc2cccnc2n1-c1ccccc1OC was read as Shiga toxin inh inactive, Cycloheximide cs inactive, Pf growth 48h inactive, NS1 inh inactive and Pf growth 96h inconclusive.
CC(C)(C)NC(=O)COC(=O)c1ccc(O)cc1 was read as Shiga toxin inh inactive, Cycloheximide cs 17, Pf growth 48h inactive, NS1 inh inactive and Pf growth 96h inactive.
For O=S(=O)(Nc1nc2ccccc2nc1Cl)c1ccc(Br)cc1 the results were Shiga toxin inh inactive, Cycloheximide cs inactive, Pf growth 48h inactive and Pf growth 96h inactive.
Screening COc1ccc(/C=C/C(=O)Nc2cc(C)on2)cc1 returned Shiga toxin inh 107, Cycloheximide cs 42, Pf growth 48h inconclusive, NS1 inh inactive and Pf growth 96h inactive.
For CCC(C)(C)n1nnnc1C(c1ccc(OC)c(OC)c1)N1CCN(c2ccccc2)CC1 (centres undefined) the results were Shiga toxin inh inactive, Cycloheximide cs inactive, Pf growth 48h inconclusive, NS1 inh inactive and Pf growth 96h inactive.
`Cc1ccc2nc(-c3ccccc3)cc(C(=O)NCCCn3ccnc3)c2c1` gave Shiga toxin inh inactive, Cycloheximide cs inactive, Pf growth 48h 13µM, NS1 inh inactive and Pf growth 96h inconclusive.
For COc1ccc2c(c1)N(C(=O)CSc1n[nH]c(C)n1)C(C)(C)C=C2C the results were Shiga toxin inh inactive, Cycloheximide cs inactive, Pf growth 48h inactive and NS1 inh inactive.
Cc1cccc(C(=O)Oc2ccc3ccc(O)cc3c2)c1 was read as Cycloheximide cs 24.8, Pf growth 48h inactive, NS1 inh inactive and Pf growth 96h inconclusive.
For CC(=O)Nc1cccc(C(=O)NNC(=O)c2ccccc2-n2cccc2)c1 the results were Pf growth 48h inactive and Pf growth 96h inactive.
CN(C)c1cccc(C(=O)NCC2CCCO2)c1 (centres undefined) was read as Shiga toxin inh 42, Cycloheximide cs inactive, Pf growth 48h inactive, NS1 inh inactive and Pf growth 96h inactive.
Screening O=C(Nc1ccccc1)OCCCCCOC(=O)Nc1ccccc1 returned Cycloheximide cs inactive, Pf growth 48h inactive, NS1 inh inactive and Pf growth 96h inactive.
O=C(c1ccccc1)c1ccc(N2CCN(C(=O)c3cccc(F)c3F)CC2)c(F)c1 was read as Shiga toxin inh inactive, Cycloheximide cs inactive, Pf growth 48h inconclusive, NS1 inh inactive and Pf growth 96h inactive.
Cc1ccc(NC(=O)C2COc3ccccc3O2)cc1S(=O)(=O)N1CCCCC1 (centres undefined) was read as Pf growth 48h 9.3µM and Pf growth 96h inconclusive.
Screening O=C(COc1ccc(Cl)cc1Cl)N/N=C/C1CC=CCC1 (centres undefined) returned Shiga toxin inh inactive, Cycloheximide cs inactive, Pf growth 48h inactive, NS1 inh inactive and Pf growth 96h inconclusive.
Screening COCCNC(=O)CN(Cc1ccc2c(c1)OCO2)C(=O)CCC(=O)Nc1nccs1 returned Shiga toxin inh inactive, Cycloheximide cs inactive, Pf growth 48h inactive and NS1 inh inactive.
For O=C(COC(=O)c1ccc2c(c1)OCO2)NCc1ccc2c(c1)OCO2 the results were Shiga toxin inh inactive, Cycloheximide cs inactive, NS1 inh inactive and Pf growth 96h inactive.
Screening CC(C)c1ccc(NS(=O)(=O)c2ccc3[nH]cc(C(=O)NCCc4ccccc4)c(=O)c3c2)cc1 returned Shiga toxin inh inactive and Cycloheximide cs inactive.
`O=C(CN(C(=O)CNS(=O)(=O)c1ccccc1)c1ccc2c(c1)OCCO2)NC1CCCCC1` gave Shiga toxin inh inactive, Cycloheximide cs 24.0, Pf growth 48h inconclusive, NS1 inh inactive and Pf growth 96h inconclusive.
`COC(=O)NNC(=O)c1ccccc1OC` gave Shiga toxin inh inactive, Cycloheximide cs inactive, Pf growth 48h inactive, NS1 inh inactive and Pf growth 96h inactive.
For Cc1ccc(C(=O)OCCOc2cccc(Cl)c2)cc1S(=O)(=O)N1CCOCC1 the results were Pf growth 48h inactive and Pf growth 96h inconclusive.
`COc1ccc(-n2c(C)c(C)c3c(NCCCN(C)C)ncnc32)cc1` gave Shiga toxin inh inactive, Cycloheximide cs inactive, Pf growth 48h inactive, NS1 inh inactive and Pf growth 96h inactive.
O=C1NC(=S)NC(=O)C1=Cc1cccn1-c1ccc(O)cc1 was read as Shiga toxin inh inactive, Cycloheximide cs inactive, Pf growth 48h inactive and Pf growth 96h inactive.
For Cn1cnc(NCc2ccccc2)c1[N+](=O)[O-] the results were Shiga toxin inh inactive, Cycloheximide cs inactive, Pf growth 48h inactive, NS1 inh inactive and Pf growth 96h inactive.
`CC(=O)Nc1ccc(N=Nc2ccccc2)cc1` gave Shiga toxin inh 65, Cycloheximide cs 49, Pf growth 48h inactive, NS1 inh inactive and Pf growth 96h inactive.
For O=C(Nc1nc2ccccc2s1)Nc1ccc([N+](=O)[O-])cc1Cl the results were Shiga toxin inh inactive, Cycloheximide cs inactive, Pf growth 48h inconclusive, NS1 inh inactive and Pf growth 96h 1.04µM.
CCc1nc(SCC(=O)c2ccc(Cl)s2)c2oc3ccccc3c2n1 was read as Shiga toxin inh 89.3, Cycloheximide cs 46.2, Pf growth 48h inactive, NS1 inh inactive and Pf growth 96h inactive.
`CN(C)S(=O)(=O)c1cccc(NC(=O)CC23CC4CC(CC(C4)C2)C3)c1` gave Shiga toxin inh inactive, Cycloheximide cs inactive, Pf growth 48h 15µM, NS1 inh inactive and Pf growth 96h inconclusive.
`CC(CNC(=O)CCc1nnc(CCC2CCCCC2)o1)c1ccccc1` (centres undefined) gave Shiga toxin inh inactive, Cycloheximide cs 20.8, Pf growth 48h inactive, NS1 inh inactive and Pf growth 96h inactive.
For O=C(NC1CCCC1)c1n[nH]c2ccccc12 the results were Shiga toxin inh inactive, Cycloheximide cs 43.3, Pf growth 48h inactive, NS1 inh inactive and Pf growth 96h inactive.
For O=c1[nH]cc(I)cc1I the results were Shiga toxin inh inactive, Cycloheximide cs inactive, Pf growth 48h inactive, NS1 inh inactive and Pf growth 96h inactive.
For CCN(CC)C(=O)COc1ccc(/C=C(\C#N)S(=O)(=O)c2ccccc2)cc1OC the results were Shiga toxin inh inactive, Cycloheximide cs inactive, Pf growth 48h inactive, NS1 inh inactive and Pf growth 96h 9.3µM.
Screening O=C(/C=C/c1cccs1)Nc1scc(-c2ccccc2)c1C(=O)O returned Shiga toxin inh 92, Cycloheximide cs 44, Pf growth 48h inactive and Pf growth 96h inactive.
Cc1ccc(NC(=O)C2CCCN(S(=O)(=O)c3ccc4[nH]c(=O)ccc4c3)C2)cc1C (centres undefined) was read as Shiga toxin inh inactive, Cycloheximide cs inactive, Pf growth 48h inactive, NS1 inh inactive and Pf growth 96h inconclusive.
